# From PubChem BioAssay (Tox21)
# A number with no mark means an inactive call. Inconclusive results are not listed. Entries that show only a call come without a potency. Activity calls are given as the source filed them. Unless noted, the call rests on the fitted dose curve; in most records, active means well fitted curve in the direction sought with a large enough effect in the repeat runs; inconclusive means weak or mixed curves; inactive means no such curve, though single readings can be large; an effect the other way counts as inactive or inconclusive.
# How the values were obtained:
# [1] = molecular target: Estrogen receptor beta (Homo sapiens) (UniProt Q92731); test: qHTS assay to identify small molecule agonists of the estrogen receptor beta (ER-beta) signaling pathway (AID 1259377; active means well fitted activation curve with a large enough effect in the signal ratio in the repeat runs, not every such curve was filed as active; the % refers to the signal ratio)
# Estrogen receptor beta (Homo sapiens), sequence (Q92731 whole entry, looked up): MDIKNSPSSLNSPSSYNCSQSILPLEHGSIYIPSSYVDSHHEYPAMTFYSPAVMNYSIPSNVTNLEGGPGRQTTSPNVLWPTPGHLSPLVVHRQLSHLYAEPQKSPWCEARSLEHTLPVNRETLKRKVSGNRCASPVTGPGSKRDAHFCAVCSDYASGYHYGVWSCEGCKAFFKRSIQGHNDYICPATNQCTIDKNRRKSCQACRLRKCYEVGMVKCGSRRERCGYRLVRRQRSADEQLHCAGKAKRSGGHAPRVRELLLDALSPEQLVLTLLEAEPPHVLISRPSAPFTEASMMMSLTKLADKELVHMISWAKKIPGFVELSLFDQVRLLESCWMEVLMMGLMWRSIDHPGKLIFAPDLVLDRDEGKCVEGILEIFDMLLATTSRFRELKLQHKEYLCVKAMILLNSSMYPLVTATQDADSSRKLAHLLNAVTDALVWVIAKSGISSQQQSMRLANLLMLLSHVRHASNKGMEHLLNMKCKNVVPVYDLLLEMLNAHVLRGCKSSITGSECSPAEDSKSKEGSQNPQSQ
# Method in brief: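 ER-beta-UAS-bla HEK293T cells in medium with 2% charcoal-stripped FBS were exposed to compounds for 16 h at 37C. Beta-lactamase reporter activity was read as fluorescence after 2 h with LiveBLAzer B/G FRET substrate at room temperature.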
# [2] = molecular target: Estrogen receptor beta (Homo sapiens) (UniProt Q92731); test: qHTS assay to identify small molecule antagonists of the estrogen receptor beta (ER-beta) signaling pathway (AID 1259378; active means well fitted inhibition curve with a large enough effect in the signal ratio in the repeat runs, not every such curve was filed as active; the % refers to the signal ratio; further: potency means the concentration at half of the fitted maximal effect)
# Method in brief: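 ER-beta-UAS-bla HEK293T (GripTite) cells in 2% charcoal-stripped FBS medium were preincubated 6 hr at 37C, dosed with compound, then stimulated with 1 nM E2 (final) for 16 hr; beta-lactamase reporter read by B/G FRET fluorescence after 2 hr substrate loading.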
# [3] = qHTS assay to identify small molecule agonists of the androgen receptor (AR) signaling pathway in the presence of an antagonist - cell viability counter screen (AID 1259379); further: nearly all actives have a fitted effect of over 25% in size; further: potency means the concentration at half of the fitted maximal effect
# Method in brief: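 In MDA-kb2 cells (human breast carcinoma, MMTV-luciferase), compounds at 15 concentrations plus 3.0uM nilutamide; 16 hr, 37C, 0% CO2; CellTiter-Fluor fluorescence read for viability.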
# [4] = qHTS assay to identify small molecule agonists of the estrogen receptor beta (ER-beta) signaling pathway - cell viability counter screen (AID 1259380); further: nearly all actives have a fitted effect of over 30% in size; further: potency means the concentration at half of the fitted maximal effect
# Method in brief: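 Viability of ER-beta-UAS-bla HEK293T cells was determined by CellTiter-Glo luminescence following 16 hr treatment with test compounds at 37C.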
# [5] = qHTS assay to identify small molecule antagonists of the estrogen receptor beta (ER-beta) signaling pathway - cell viability counter screen (AID 1259382); further: nearly all actives have a fitted effect of over 55% in size; further: potency means the concentration at half of the fitted maximal effect
# Method in brief: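 Tox21 10K library tested in qHTS format on ER-beta-bla HEK293T cells stimulated with 1nM E2; 16 hr treatment at 37C. Same-well CellTiter-Glo luminescence served as the cell viability measure.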
# [6] = molecular target: Estrogen receptor (Homo sapiens) (UniProt P03372); test: qHTS assay to identify small molecule agonists of the estrogen receptor alpha (ER-alpha) signaling pathway in the presence of an antagonist (AID 1259383; calls by dose curve; further: top concentration of the series differs between compounds; nearly all actives have a fitted effect of over 15% in size)
# Estrogen receptor (Homo sapiens), sequence (P03372 whole entry, looked up): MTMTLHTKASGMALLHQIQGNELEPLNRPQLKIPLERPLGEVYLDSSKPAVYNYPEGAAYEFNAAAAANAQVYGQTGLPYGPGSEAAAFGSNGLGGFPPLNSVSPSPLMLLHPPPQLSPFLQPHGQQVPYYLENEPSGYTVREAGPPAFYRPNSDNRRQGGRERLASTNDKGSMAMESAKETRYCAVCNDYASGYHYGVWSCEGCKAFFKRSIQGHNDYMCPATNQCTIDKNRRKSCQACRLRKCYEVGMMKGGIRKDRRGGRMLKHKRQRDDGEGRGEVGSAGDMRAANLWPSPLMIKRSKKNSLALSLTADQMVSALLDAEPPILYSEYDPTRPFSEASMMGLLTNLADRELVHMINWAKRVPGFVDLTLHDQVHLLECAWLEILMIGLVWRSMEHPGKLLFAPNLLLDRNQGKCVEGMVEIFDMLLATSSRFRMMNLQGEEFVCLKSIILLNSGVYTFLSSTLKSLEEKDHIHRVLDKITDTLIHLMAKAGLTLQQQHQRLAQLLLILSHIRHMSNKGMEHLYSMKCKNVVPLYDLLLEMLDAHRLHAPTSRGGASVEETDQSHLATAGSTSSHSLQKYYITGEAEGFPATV
# Method in brief: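 In VM7Luc4E2 cells, 4,000 per well, compounds at 15 concentrations were co-incubated 22hr at 37C with 10.0nM final ICI-182,780. Luminescence from the stably transfected 4×ERE-luciferase reporter was recorded 30min after ONE-Glo addition.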
# [7] = qHTS assay to identify small molecule agonists or antagonists of the thyroid stimulating hormone receptor (TSHR) signaling pathway - wild type cell line counter screen (AID 1259384; calls by dose curve)
# Method in brief: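 Wild-type HEK293 cells were plated 18 h at 37 C/5% CO2, pin-dosed with compound plus Ro20-1724 medium, held 30 min at room temperature, then given cAMP-d2 and anti-cAMP-cryptate; fluorescence was read after 1 h. Fifteen concentrations, triplicate.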
# [8] = molecular target: Thyrotropin receptor (Homo sapiens) (UniProt P16473); test: qHTS assay to identify small molecule antagonists of the thyroid stimulating hormone receptor (TSHR) signaling pathway (AID 1259385; calls by dose curve; further: nearly all actives have a fitted effect of over 20% in size; further: potency means the concentration at half of the fitted maximal effect)
# Thyrotropin receptor (Homo sapiens), sequence (P16473 whole entry, looked up): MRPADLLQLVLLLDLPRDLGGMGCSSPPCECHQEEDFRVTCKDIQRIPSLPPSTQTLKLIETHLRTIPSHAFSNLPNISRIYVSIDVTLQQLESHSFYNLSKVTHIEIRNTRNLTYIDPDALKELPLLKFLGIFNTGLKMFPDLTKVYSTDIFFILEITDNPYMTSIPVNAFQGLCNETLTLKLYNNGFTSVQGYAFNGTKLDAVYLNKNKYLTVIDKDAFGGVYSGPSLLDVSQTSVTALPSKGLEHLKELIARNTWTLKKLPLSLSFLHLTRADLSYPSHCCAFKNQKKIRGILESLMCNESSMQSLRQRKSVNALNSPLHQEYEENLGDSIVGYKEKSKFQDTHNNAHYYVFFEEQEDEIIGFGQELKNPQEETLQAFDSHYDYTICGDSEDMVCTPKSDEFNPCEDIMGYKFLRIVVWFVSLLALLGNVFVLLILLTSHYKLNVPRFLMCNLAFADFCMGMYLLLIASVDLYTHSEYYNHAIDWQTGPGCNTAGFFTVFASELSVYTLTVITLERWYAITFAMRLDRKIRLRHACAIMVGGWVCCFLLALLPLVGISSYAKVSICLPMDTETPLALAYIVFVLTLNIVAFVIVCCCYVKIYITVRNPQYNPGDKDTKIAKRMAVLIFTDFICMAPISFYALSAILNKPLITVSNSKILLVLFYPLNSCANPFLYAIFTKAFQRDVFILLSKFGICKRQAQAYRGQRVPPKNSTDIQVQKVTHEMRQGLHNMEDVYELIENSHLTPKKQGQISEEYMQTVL
# Method in brief: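 TSHR-HEK293 cells were plated and held 18 h at 37C/5% CO2, then given compound plus Ro20-1724 and stimulated with TSH at 1.5 ng/mL final. After 30 min at room temperature, cAMP was detected with cAMP-d2/anti-cAMP-cryptate (1 h) by fluorescence.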
# [9] = molecular target: Progesterone receptor (Homo sapiens) (UniProt P06401); test: qHTS assay to identify small molecule agonists of the progesterone receptor (PR) signaling pathway (AID 1346784; calls by dose curve; further: nearly all actives have a fitted effect of over 30% in size; further: potency means the concentration at half of the fitted maximal effect)
# Progesterone receptor (Homo sapiens), sequence (P06401 whole entry, looked up): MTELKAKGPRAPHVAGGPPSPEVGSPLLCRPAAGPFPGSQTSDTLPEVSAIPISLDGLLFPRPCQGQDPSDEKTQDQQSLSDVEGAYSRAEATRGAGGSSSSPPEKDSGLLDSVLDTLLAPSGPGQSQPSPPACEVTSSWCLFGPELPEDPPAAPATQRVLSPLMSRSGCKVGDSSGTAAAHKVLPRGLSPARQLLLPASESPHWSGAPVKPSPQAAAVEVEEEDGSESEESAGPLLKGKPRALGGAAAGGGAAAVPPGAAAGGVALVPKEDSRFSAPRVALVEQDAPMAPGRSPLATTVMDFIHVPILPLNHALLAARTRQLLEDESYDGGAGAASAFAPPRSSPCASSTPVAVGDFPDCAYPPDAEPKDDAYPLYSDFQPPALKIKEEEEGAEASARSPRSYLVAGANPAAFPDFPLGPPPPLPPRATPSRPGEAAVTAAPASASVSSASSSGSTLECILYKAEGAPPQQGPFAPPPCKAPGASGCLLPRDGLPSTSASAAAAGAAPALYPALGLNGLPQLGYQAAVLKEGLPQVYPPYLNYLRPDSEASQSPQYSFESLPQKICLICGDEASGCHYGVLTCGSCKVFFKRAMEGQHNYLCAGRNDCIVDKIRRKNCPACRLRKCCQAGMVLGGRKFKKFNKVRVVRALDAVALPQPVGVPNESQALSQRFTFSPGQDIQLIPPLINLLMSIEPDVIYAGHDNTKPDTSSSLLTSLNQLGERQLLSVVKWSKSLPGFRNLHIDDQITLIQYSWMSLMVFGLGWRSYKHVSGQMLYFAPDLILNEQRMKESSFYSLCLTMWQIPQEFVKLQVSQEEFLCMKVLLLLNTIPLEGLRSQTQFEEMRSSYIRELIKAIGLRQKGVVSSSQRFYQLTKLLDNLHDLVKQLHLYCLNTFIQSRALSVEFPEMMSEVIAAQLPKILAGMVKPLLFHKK
# Method in brief: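 PR-UAS-bla HEK 293T cells (beta-lactamase reporter under UAS) in 2% charcoal-stripped FBS, dosed with 23 nL compound after 6 hr, incubated 16hr at 37C. LiveBLAzer B/G FRET substrate added, fluorescence read after 2 hours.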
# [10] = molecular target: Progesterone receptor (Homo sapiens) (UniProt P06401); test: qHTS assay to identify small molecule antagonists of the progesterone receptor (PR) signaling pathway (AID 1346795; active means well fitted inhibition curve with a large enough effect in the signal ratio in the repeat runs, not every such curve was filed as active; the % refers to the signal ratio; further: potency means the concentration at half of the fitted maximal effect)
# Method in brief: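 PR-UAS-bla HEK293T cells with beta-lactamase reporter under UAS control, in 2% charcoal-stripped FBS, treated with compounds plus 1 nM promegestone (R5020, final) for 16 hr at 37C. Read-out: FRET beta-lactamase substrate fluorescence after 2 hr at room temperature.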
# [11] = qHTS assay to identify small molecule antagonists of the progesterone receptor (PR) signaling pathway - cell viability counter screen (AID 1346798); further: series mostly up to about 92 µM; nearly all actives have a fitted effect of over 50% in size
# Method in brief: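 PR-UAS-bla HEK293T cells, 3,000/well in 2% charcoal-stripped FBS medium, dosed with compounds plus R5020 agonist and incubated 16 h at 37C. Viability then measured in the same wells by CellTiter-Glo luminescence after 30 min at RT.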
# [12] = qHTS assay to identify small molecule agonists of the progesterone receptor (PR) signaling pathway - cell viability counter screen (AID 1346799; calls by dose curve; further: nearly all actives have a fitted effect of over 45% in size)
# Method in brief: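 Counter screen in the PR-UAS-bla HEK293T wells (2% charcoal-stripped FBS, 16 h compound exposure at 37 C) after the bla read. CellTiter-Glo added, 30 min at room temperature, luminescence read as cell viability.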
# [13] = qHTS assay to identify small molecule antagonists of the TGF-beta/Smad signaling pathway - cell viability counter screen (AID 1346824); further: nearly all actives have a fitted effect of over 50% in size
# Method in brief: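 SBE-bla HEK 293T cells were plated overnight at 37 C, then given compounds in DMSO plus TGF-beta1 (added as 0.25 ng/mL solution) for 5 hr. After the bla read, CellTiter-Glo was added to the same wells and luminescence read after 30 min at room temperature.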
# [14] = qHTS assay to identify small molecule agonists of the TGF-beta/Smad signaling pathway - cell viability counter screen (AID 1346829); further: top concentration of the series differs between compounds; nearly all actives have a fitted effect of over 45% in size
# Method in brief: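 In parallel with the Smad reporter read, viability of HEK 293T cells stably carrying SBE-bla is quantified by ATP luminescence following 5 hr compound treatment.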
# [15] = qHTS assay to identify small molecule agonists of the TGF-beta/Smad signaling pathway (AID 1346859; active means well fitted activation curve with a large enough effect in the signal ratio in the repeat runs, not every such curve was filed as active; the % refers to the signal ratio; further: series mostly up to about 77 µM)
# Method in brief: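 SBE-bla HEK293T cells plated overnight, then compound exposure for 5 h at 37 C. Beta-lactamase reporter read with LiveBLAzer B/G FRET substrate after 2 h at room temperature, fluorescence at 405 nm excitation, 460/530 nm emission.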
# [16] = molecular target: Thyrotropin-releasing hormone receptor (Homo sapiens) (UniProt P34981); test: qHTS assay to identify small molecule antagonists of the thyrotropin-releasing hormone receptor (TRHR) signaling pathway (AID 1346877; active means well fitted inhibition curve with a large enough effect in the repeat runs, not every such curve was filed as active; further: series mostly up to about 51 µM)
# Thyrotropin-releasing hormone receptor (Homo sapiens), sequence (P34981 whole entry, looked up): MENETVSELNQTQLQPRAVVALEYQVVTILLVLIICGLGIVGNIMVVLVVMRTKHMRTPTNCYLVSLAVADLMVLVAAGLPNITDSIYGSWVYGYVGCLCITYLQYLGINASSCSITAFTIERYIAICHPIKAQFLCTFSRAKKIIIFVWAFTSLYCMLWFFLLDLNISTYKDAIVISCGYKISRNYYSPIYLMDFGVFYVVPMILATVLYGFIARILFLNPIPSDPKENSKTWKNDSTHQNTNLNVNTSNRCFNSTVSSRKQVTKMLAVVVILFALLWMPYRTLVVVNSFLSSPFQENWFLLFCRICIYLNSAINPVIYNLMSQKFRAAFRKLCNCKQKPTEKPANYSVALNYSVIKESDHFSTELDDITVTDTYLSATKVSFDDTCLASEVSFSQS
# Method in brief: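 In this cell-based calcium flux format, HEK293 cells expressing TRHR received test compound for 5 min before the agonist TRH (1 nM final). Dye loading lasted 2 h at 37 °C.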
# [17] = molecular target: Thyrotropin-releasing hormone receptor (Homo sapiens) (UniProt P34981); test: qHTS assay to identify small molecule agonists of the thyrotropin-releasing hormone receptor (TRHR) signaling pathway (AID 1346891; calls by dose curve; further: series mostly up to about 58 µM)
# Method in brief: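 HEK293 cells expressing TRHR plated 18 h at 37 C/5% CO2, calcium dye-loaded 2 h at 37 C, then compound added (agonist mode); kinetic calcium fluorescence read 3 min at 1 s intervals; 15 concentrations in triplicate.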
# [18] = Human pregnane X receptor (PXR) small molecule agonists, qHTS cell viability counter screen (AID 1346977); further: nearly all actives have a fitted effect of over 50% in size; further: potency means the concentration at half of the fitted maximal effect
# Method in brief: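 PXR-Luc HepG2 cells (2,000/well, 5% charcoal-stripped FBS) preincubated 5 hr, then exposed to compounds 24 hr at 37 C. Viability read in the same wells by CellTiter-Fluor fluorescence, reagent added at 23 hr, 1 hr incubation.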
# [19] = qHTS assay to identify small molecule agonists of the estrogen receptor alpha (ER-alpha) signaling pathway in the presence of an antagonist - cell viability counter screen (AID 1259386);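 further: cells exposed to compounds for 22 h at 37 °C before the viability read; nearly all actives have a fitted effect of over 30% in size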; further: potency means the concentration at half of the fitted maximal effect
# Method in brief: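 Fluorescent CellTiter-Fluor viability signal from VM7Luc4E2 cells, with the reagent added during the final hour of a 22hr compound exposure at 37C in the presence of 10.0nM ICI-182,780.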
# [20] = molecular target: Androgen receptor (Homo sapiens) (UniProt P10275); test: qHTS assay to identify small molecule agonists of the androgen receptor (AR) signaling pathway in the presence of an antagonist (AID 1259381; calls by dose curve; further: nearly all actives have a fitted effect of over 15% in size)
# Androgen receptor (Homo sapiens), sequence (P10275 whole entry, looked up): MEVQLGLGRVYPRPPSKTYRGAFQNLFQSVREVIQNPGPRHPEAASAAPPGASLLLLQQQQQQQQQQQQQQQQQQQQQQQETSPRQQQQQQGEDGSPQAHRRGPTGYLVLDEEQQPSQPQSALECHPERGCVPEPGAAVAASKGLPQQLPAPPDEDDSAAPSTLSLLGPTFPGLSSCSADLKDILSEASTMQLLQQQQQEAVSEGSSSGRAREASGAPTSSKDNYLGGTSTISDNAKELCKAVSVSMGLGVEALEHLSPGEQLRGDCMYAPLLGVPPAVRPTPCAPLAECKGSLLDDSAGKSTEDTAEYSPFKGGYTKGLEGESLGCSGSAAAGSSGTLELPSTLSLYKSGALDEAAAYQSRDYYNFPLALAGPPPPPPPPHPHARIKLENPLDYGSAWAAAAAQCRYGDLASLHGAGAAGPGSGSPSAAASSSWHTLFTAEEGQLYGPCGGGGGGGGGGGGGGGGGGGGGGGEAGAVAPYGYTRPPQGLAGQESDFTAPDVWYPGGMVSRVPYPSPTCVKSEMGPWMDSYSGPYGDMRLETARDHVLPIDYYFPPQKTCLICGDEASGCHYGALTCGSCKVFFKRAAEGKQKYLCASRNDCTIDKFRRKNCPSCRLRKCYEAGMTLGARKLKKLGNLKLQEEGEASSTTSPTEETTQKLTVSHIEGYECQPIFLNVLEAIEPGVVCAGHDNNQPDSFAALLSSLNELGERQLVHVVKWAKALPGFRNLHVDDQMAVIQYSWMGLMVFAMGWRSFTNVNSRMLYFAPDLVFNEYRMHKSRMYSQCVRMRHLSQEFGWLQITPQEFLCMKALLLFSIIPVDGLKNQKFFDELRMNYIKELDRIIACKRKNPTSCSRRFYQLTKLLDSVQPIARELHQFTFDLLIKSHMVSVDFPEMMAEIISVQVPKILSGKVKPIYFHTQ
# Method in brief: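 Here, 15-concentration compound series were pin-transferred onto MDA-kb2 MMTV-luciferase cells already dosed with nilutamide (3.0uM final). After 16hr at 37C, ONE-Glo was added and luminescence read 30min later at room temperature.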
Structure (SMILES),Potency [1],Potency [2],Potency [3],Potency [4],Potency [5],Potency [6],Potency [7],Potency [8],Potency [9],Potency [10],Potency [11],Potency [12],outcome [13],Potency [14],Potency [15],outcome [16],outcome [17],Potency [18],Potency [19],Potency [20]
COc1cc(NC(C)CCCN)c2ncccc2c1 (stereo not drawn),inactive,inactive,inactive,inactive,inactive,inactive,inactive,inactive,inactive,inactive,inactive,inactive,inactive,inactive,inactive,inactive,inactive,29.8 µM (active),,
CC(=O)OC(C)C[N+](C)(C)C (stereo not drawn),inactive,inactive,inactive,inactive,inactive,inactive,inactive,inactive,inactive,,inactive,inactive,inactive,,inactive,,,inactive,inactive,
CCCCC(CC)COS(=O)(=O)O (stereo not drawn),inactive,inactive,inactive,inactive,inactive,inactive,inactive,inactive,,inactive,inactive,inactive,,inactive,inactive,inactive,,inactive,inactive,
C/C(C=O)=C\c1ccccc1,inactive,inactive,inactive,inactive,inactive,inactive,inactive,inactive,,inactive,inactive,inactive,,inactive,,inactive,inactive,inactive,,
CC1=C2[C@@H]([C@H](C)CC[C@H]2/C=C(\C)C(=O)O)[C@H](O)C1,inactive,inactive,inactive,inactive,inactive,inactive,inactive,inactive,inactive,,inactive,inactive,inactive,inactive,inactive,,,inactive,inactive,
CO[C@@H]1[C@@H](OC)[C@H](C)[C@@](O)(CC(=O)O)O[C@H]1[C@H](C)[C@H]1O[C@@]2(CC[C@@](C)([C@H]3CC[C@@](C)([C@@H]4O[C@@H]([C@H]5O[C@](C)(O)[C@H](C)C[C@@H]5C)C[C@@H]4OC4C[C@H](OC)[C@@H](OC)[C@H](C)O4)O3)O2)C[C@H](O)[C@H]1C (stereo partly drawn),inactive,11.9 µM (active),1.68 µM (active),1.88 µM (active),2.66 µM (active),inactive,inactive,18.8 µM (active),,,,,inactive,,inactive,inactive,inactive,3.35 µM (active),2.37 µM (active),
COC1CCC=CO1 (stereo not drawn),inactive,inactive,inactive,inactive,inactive,inactive,inactive,inactive,inactive,inactive,inactive,inactive,inactive,inactive,inactive,,,,inactive,
CCCCOCCOC(=O)c1cccnc1,inactive,inactive,inactive,inactive,inactive,inactive,inactive,inactive,,inactive,inactive,,inactive,inactive,inactive,inactive,inactive,inactive,inactive,inactive
CCCCCCCCCCCCCCCCCC(=O)OCC(CC)CCCC (stereo not drawn),inactive,inactive,inactive,inactive,inactive,,inactive,inactive,inactive,,inactive,inactive,inactive,inactive,inactive,,,,inactive,
CC(C)(O)c1coc(S(=O)(=O)NC(=O)Nc2c3c(cc4c2CCC4)CCC3)c1,inactive,inactive,inactive,inactive,,,inactive,,inactive,inactive,inactive,inactive,,,inactive,inactive,inactive,,inactive,
CC(C)(C)C(O)/C=C/c1ccc2c(c1)OCO2 (stereo not drawn),inactive,inactive,inactive,inactive,,inactive,inactive,inactive,,23.7 µM (active),inactive,inactive,inactive,inactive,inactive,inactive,inactive,,inactive,
CC(CO)(CO)C(=O)O,inactive,inactive,inactive,inactive,inactive,inactive,,,inactive,,inactive,inactive,,,inactive,,,,,
O=C(O)CCCc1c[nH]c2ccccc12,inactive,inactive,inactive,inactive,inactive,,inactive,inactive,inactive,inactive,inactive,inactive,inactive,inactive,,inactive,,,inactive,
CC(O)Cn1cnc2c1c(=O)n(C)c(=O)n2C (stereo not drawn),inactive,inactive,inactive,inactive,inactive,,,,,inactive,inactive,inactive,inactive,inactive,,inactive,inactive,inactive,inactive,
ClC1=C(Cl)C1(Cl)Cl,inactive,inactive,inactive,inactive,inactive,inactive,inactive,,,inactive,inactive,inactive,inactive,inactive,inactive,inactive,,inactive,,
O=C(O)c1ccc(O)cc1O,inactive,inactive,inactive,inactive,,,inactive,inactive,inactive,inactive,inactive,inactive,inactive,inactive,inactive,inactive,,inactive,,
O=C(C(=O)c1ccco1)c1ccco1,inactive,inactive,inactive,inactive,inactive,inactive,,inactive,2.75 µM (active),inactive,,,inactive,,inactive,,,inactive,inactive,
